Assays:
Test in all cases: DAPPL (digital affinity profiling via proximity ligation, sequencing); 10 mM Tris-HCl pH 7.5, 50 mM NaCl, 1 mM DTT, 4% glycerol, room temperature, 30 min; GST-TFs on glutathione beads, 16-mer random dsDNA library, 0.1% formaldehyde crosslink after washing; high values mean tight binding
[1] = biological target: T1, FLI1 (Homo sapiens, UniProt Q01543 1-452); details: protein: recombinant; tags: N-terminal GST; dsDNA, one strand shown
T1 sequence: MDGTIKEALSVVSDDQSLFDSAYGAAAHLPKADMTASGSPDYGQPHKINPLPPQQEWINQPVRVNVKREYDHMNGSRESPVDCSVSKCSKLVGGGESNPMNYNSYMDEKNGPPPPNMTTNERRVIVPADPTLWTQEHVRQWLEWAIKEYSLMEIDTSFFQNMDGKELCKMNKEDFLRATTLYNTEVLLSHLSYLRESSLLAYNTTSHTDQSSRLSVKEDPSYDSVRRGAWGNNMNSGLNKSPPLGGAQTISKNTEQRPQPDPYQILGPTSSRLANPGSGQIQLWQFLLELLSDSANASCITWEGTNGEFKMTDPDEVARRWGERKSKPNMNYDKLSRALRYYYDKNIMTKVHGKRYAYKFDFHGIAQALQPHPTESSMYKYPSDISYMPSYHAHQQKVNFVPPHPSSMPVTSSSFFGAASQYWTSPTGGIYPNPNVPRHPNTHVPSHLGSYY
Summary of the method: (§1)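 The binding signal reported is, for every hexamer, its read frequency for a factor over its read frequency for the tag-only sample. Reads came from pools of yeast-expressed, GST-fused human transcription factors on glutathione beads, barcoded with DNA and mixed with that sample, which were incubated with 200 nmole of a random double-stranded 16-mer DNA library in Tris/NaCl/DTT/glycerol buffer at room temperature for 30 min. After washing, the pools were crosslinked with 0.1% formaldehyde, proximity-ligated with BsaI/T4 ligase for 1 h at 37 °C, PCR-amplified and sequenced on an Illumina NextSeq500.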

[2] = biological target: T2, ELK1 (Homo sapiens, UniProt P19419 1-428); details: protein: recombinant; tags: N-terminal GST; dsDNA, one strand shown
T2 sequence: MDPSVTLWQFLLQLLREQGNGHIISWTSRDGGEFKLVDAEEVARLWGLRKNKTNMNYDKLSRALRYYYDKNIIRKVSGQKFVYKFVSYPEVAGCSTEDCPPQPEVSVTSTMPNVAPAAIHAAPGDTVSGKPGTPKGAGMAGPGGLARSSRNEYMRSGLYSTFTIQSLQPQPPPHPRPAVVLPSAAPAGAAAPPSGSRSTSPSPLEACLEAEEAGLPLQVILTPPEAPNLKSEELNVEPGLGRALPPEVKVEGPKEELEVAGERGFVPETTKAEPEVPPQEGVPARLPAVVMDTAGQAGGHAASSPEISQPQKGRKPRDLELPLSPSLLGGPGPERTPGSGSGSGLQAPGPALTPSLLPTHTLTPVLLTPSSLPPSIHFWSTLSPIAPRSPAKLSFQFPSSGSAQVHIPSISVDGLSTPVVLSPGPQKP
Summary of the method: as §1

[3] = biological target: T3, GABPA (Homo sapiens, UniProt Q06546 1-454); details: protein: recombinant; tags: N-terminal GST; dsDNA, one strand shown
T3 sequence: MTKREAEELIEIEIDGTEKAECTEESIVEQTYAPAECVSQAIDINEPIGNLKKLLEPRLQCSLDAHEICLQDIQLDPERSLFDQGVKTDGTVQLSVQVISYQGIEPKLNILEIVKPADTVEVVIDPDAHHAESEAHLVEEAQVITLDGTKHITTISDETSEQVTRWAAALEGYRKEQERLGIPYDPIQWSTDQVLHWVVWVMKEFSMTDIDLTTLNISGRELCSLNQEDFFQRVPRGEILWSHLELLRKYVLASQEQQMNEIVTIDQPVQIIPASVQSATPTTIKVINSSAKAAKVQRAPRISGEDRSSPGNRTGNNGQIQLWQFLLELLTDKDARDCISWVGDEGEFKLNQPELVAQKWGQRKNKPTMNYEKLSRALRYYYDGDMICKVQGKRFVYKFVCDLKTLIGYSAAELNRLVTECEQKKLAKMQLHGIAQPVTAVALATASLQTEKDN
Summary of the method: as §1

[4] = biological target: ELF1 (Homo sapiens, UniProt P32519 1-619); details: protein: recombinant; tags: N-terminal GST; dsDNA, one strand shown
Sequence of ELF1 (P32519 whole entry): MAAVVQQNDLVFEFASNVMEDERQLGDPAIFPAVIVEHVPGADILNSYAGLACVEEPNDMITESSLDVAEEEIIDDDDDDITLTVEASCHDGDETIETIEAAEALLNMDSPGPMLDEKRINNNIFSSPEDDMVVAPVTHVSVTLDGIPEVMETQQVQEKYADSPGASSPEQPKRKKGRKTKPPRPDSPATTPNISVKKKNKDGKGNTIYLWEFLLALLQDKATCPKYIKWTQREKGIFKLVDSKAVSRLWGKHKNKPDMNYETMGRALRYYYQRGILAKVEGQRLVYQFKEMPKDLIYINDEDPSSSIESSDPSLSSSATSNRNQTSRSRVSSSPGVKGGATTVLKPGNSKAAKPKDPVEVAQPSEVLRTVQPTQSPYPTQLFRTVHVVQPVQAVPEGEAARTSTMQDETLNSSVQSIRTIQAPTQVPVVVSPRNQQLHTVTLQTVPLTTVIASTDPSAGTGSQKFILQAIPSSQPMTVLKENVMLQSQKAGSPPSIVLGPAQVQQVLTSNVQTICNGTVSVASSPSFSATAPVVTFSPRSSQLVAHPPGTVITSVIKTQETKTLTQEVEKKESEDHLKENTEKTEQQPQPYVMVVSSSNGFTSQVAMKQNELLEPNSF
Summary of the method: as §1

[5] = biological target: ETV5 (Homo sapiens, UniProt P41161 1-510); details: protein: recombinant; tags: N-terminal GST; dsDNA, one strand shown
Sequence of ETV5 (P41161 whole entry): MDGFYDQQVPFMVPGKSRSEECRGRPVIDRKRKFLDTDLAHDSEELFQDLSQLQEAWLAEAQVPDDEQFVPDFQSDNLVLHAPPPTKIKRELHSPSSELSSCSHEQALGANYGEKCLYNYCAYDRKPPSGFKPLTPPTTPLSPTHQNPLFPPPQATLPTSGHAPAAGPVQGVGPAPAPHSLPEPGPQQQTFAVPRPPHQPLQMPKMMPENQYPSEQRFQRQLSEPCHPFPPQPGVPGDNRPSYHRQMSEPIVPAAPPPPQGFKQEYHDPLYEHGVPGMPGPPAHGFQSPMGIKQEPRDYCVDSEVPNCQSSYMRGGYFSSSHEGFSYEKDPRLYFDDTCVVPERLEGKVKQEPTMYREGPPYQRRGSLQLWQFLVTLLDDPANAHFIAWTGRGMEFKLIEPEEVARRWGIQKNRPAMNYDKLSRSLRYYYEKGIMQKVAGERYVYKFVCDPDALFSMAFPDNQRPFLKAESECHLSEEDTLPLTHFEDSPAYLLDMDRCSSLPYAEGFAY
Summary of the method: as §1

[6] = biological target: HSF1 (Homo sapiens, UniProt Q00613 1-529); details: protein: recombinant; tags: N-terminal GST; chain copies: 3; dsDNA, one strand shown
Sequence of HSF1 (Q00613 whole entry): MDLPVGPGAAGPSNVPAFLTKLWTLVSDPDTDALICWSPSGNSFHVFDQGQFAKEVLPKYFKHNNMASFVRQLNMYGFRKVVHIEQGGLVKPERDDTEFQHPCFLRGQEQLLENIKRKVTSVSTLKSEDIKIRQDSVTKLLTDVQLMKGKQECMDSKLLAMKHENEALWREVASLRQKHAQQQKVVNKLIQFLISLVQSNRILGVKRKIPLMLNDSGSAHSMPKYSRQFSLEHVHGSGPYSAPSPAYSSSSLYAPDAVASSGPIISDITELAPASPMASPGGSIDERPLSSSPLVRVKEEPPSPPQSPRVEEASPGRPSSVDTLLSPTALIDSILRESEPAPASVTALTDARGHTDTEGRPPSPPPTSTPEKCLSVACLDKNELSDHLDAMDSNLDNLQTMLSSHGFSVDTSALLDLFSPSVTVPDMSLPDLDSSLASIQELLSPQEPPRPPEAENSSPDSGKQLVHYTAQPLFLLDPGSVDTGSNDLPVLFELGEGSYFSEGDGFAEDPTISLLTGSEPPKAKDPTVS
Summary of the method: as §1

[7] = biological target: T4, SPIC (Homo sapiens, UniProt Q8N5J4 1-248); details: protein: recombinant; tags: N-terminal GST; dsDNA, one strand shown
T4 sequence: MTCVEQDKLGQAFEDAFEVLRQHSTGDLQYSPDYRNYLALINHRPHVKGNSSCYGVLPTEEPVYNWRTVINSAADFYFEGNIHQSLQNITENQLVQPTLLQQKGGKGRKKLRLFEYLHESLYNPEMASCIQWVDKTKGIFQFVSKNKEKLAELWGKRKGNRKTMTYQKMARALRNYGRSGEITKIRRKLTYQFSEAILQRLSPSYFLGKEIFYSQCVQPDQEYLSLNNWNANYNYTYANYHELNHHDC
Summary of the method: as §1

[8] = biological target: ELF4 (Homo sapiens, UniProt Q99607 1-663); details: protein: recombinant; tags: N-terminal GST; dsDNA, one strand shown
Sequence of ELF4 (Q99607 whole entry): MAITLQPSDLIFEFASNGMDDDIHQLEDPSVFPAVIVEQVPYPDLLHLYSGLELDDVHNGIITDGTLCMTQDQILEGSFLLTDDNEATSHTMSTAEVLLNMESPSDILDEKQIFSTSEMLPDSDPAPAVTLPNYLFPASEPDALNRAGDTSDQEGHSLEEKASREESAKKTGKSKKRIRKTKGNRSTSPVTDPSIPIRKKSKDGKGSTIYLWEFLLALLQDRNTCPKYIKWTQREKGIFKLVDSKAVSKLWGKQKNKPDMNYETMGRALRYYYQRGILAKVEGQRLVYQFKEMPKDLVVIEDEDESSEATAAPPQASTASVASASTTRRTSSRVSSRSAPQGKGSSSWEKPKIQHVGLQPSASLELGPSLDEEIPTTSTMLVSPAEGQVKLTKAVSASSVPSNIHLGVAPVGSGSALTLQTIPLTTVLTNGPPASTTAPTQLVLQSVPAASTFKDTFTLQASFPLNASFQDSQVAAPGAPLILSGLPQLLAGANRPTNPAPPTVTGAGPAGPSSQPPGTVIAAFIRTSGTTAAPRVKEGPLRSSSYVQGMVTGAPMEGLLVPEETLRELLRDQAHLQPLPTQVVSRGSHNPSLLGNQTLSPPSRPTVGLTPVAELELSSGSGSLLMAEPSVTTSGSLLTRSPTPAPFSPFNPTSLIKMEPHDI
Summary of the method: as §1

[9] = biological target: T5, ELK4 (Homo sapiens, UniProt P28324-2 1-405); details: protein: recombinant; tags: N-terminal GST; dsDNA, one strand shown
T5 sequence: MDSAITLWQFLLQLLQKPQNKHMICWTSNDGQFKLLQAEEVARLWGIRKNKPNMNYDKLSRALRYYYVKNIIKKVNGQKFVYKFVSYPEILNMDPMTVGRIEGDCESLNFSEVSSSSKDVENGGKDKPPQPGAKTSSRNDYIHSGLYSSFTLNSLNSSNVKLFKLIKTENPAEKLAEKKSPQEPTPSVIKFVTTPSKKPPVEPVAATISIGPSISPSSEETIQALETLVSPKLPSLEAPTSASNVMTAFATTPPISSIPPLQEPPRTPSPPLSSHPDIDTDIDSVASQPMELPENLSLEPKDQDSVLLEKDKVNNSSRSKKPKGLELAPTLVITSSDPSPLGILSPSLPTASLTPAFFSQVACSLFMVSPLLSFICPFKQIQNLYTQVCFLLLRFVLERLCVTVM
Summary of the method: as §1

[10] = biological target: T6, ETV2 (Homo sapiens, UniProt O00321 1-342); details: protein: recombinant; tags: N-terminal GST; dsDNA, one strand shown
T6 sequence: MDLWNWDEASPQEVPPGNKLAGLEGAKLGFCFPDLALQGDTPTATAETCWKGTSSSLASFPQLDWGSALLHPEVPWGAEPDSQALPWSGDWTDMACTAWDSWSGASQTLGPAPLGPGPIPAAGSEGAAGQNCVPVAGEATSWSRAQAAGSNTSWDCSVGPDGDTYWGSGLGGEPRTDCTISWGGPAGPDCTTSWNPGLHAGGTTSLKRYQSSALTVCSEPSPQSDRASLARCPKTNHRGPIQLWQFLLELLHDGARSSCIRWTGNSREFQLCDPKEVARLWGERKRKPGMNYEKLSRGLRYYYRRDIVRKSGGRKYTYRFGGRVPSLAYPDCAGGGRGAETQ
Summary of the method: as §1

[11] = biological target: ETV1 (Homo sapiens, UniProt P50549 1-477); details: protein: recombinant; tags: N-terminal GST; dsDNA, one strand shown
Sequence of ETV1 (P50549 whole entry): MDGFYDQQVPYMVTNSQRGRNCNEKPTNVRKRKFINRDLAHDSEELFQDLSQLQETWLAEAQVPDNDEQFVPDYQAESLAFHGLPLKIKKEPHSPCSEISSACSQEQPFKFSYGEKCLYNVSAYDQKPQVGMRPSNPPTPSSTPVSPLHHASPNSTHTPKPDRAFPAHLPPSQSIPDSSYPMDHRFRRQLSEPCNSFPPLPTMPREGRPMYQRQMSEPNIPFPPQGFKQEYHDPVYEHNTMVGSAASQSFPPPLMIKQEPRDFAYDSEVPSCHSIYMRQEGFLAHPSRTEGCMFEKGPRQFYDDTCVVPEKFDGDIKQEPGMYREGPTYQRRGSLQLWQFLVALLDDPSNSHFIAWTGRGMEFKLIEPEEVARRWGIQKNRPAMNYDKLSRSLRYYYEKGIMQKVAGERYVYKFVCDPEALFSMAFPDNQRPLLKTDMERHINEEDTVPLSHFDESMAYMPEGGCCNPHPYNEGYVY
Summary of the method: as §1

[12] = biological target: T7, ERG (Homo sapiens, UniProt P11308 1-479); details: protein: recombinant; tags: N-terminal GST; dsDNA, one strand shown
T7 sequence: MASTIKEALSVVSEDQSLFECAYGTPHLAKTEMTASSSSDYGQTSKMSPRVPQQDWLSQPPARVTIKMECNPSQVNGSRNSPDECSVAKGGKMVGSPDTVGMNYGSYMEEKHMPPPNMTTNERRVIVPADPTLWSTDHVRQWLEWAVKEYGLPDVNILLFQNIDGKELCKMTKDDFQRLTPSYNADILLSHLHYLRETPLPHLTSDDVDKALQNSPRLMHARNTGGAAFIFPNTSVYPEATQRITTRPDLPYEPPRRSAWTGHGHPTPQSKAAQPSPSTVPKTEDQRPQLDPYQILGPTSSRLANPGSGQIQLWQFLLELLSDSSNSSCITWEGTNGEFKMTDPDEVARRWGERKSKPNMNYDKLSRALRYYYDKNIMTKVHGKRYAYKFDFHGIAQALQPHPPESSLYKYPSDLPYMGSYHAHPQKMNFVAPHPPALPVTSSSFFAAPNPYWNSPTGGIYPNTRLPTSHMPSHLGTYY
Summary of the method: as §1

[13] = biological target: T8, EHF (Homo sapiens, UniProt Q9NZC4 1-300); details: protein: recombinant; tags: N-terminal GST; dsDNA, one strand shown
T8 sequence: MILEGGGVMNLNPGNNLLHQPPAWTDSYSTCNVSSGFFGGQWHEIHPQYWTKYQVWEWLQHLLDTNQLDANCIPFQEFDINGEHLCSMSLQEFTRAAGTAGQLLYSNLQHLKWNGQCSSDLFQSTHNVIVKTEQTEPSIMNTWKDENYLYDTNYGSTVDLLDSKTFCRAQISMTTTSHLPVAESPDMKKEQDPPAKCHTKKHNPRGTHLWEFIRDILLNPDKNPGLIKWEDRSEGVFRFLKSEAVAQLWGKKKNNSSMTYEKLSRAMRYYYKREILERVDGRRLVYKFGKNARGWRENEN
Summary of the method: as §1

[14] = biological target: SPI1 (Homo sapiens, UniProt P17947 1-270); details: protein: recombinant; tags: N-terminal GST; dsDNA, one strand shown
Summary of the method: as §1

[15] = biological target: SPIB (Homo sapiens, UniProt Q01892 1-262); details: protein: recombinant; tags: N-terminal GST; dsDNA, one strand shown
Sequence of SPIB (Q01892 whole entry): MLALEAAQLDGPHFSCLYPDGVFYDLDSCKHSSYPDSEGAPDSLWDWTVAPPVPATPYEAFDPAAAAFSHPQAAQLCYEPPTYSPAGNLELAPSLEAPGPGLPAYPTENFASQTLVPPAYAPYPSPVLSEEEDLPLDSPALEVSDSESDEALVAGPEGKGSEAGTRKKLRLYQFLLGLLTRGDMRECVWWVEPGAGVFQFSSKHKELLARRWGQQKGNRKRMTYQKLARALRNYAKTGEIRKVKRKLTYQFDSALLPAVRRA
Summary of the method: as §1

[16] = biological target: T9, ELK3 (Homo sapiens, UniProt P41970 1-407); details: protein: recombinant; tags: N-terminal GST; dsDNA, one strand shown
T9 sequence: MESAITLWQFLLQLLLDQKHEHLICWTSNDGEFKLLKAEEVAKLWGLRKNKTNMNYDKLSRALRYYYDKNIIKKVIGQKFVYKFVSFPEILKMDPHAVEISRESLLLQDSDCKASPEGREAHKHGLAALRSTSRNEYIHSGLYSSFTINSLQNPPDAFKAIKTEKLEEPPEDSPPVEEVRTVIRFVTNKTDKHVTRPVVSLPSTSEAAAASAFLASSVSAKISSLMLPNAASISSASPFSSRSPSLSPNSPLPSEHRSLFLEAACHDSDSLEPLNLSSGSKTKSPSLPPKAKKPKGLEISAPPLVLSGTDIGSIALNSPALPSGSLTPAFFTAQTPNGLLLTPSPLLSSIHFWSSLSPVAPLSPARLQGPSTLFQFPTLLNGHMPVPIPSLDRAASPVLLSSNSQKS
Summary of the method: as §1

[17] = biological target: T10, FEV (Homo sapiens, UniProt Q99581 1-238); details: protein: recombinant; tags: N-terminal GST; dsDNA, one strand shown
T10 sequence: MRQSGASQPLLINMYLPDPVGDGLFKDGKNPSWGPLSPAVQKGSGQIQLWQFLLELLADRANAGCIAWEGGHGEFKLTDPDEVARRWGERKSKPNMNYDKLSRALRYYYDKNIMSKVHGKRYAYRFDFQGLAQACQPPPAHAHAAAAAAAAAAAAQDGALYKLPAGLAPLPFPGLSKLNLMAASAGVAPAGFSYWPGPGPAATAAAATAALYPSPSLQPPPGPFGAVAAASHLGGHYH
Summary of the method: as §1

Sequence	binding signal [1]	binding signal [2]	binding signal [3]	binding signal [4]	binding signal [5]	binding signal [6]	binding signal [7]	binding signal [8]	binding signal [9]	binding signal [10]	binding signal [11]	binding signal [12]	binding signal [13]	binding signal [14]	binding signal [15]	binding signal [16]	binding signal [17]
GAATAC	1.1 fold enrichment (6-mer frequency, TF over GST control)	1.1 fold enrichment (6-mer frequency, TF over GST control)	1.11 fold enrichment (6-mer frequency, TF over GST control)	1.08 fold enrichment (6-mer frequency, TF over GST control)	1.01 fold enrichment (6-mer frequency, TF over GST control)	1.16 fold enrichment (6-mer frequency, TF over GST control)	1.06 fold enrichment (6-mer frequency, TF over GST control)	1.01 fold enrichment (6-mer frequency, TF over GST control)	1.05 fold enrichment (6-mer frequency, TF over GST control)	1.05 fold enrichment (6-mer frequency, TF over GST control)	1.09 fold enrichment (6-mer frequency, TF over GST control)						
TTCACA	1.27 fold enrichment (6-mer frequency, TF over GST control)	1.17 fold enrichment (6-mer frequency, TF over GST control)	1.23 fold enrichment (6-mer frequency, TF over GST control)	1.16 fold enrichment (6-mer frequency, TF over GST control)	1.16 fold enrichment (6-mer frequency, TF over GST control)	1.04 fold enrichment (6-mer frequency, TF over GST control)	1.08 fold enrichment (6-mer frequency, TF over GST control)	1.17 fold enrichment (6-mer frequency, TF over GST control)	1.28 fold enrichment (6-mer frequency, TF over GST control)	1.28 fold enrichment (6-mer frequency, TF over GST control)	1.25 fold enrichment (6-mer frequency, TF over GST control)	1.18 fold enrichment (6-mer frequency, TF over GST control)	1.2 fold enrichment (6-mer frequency, TF over GST control)	1.08 fold enrichment (6-mer frequency, TF over GST control)	1.25 fold enrichment (6-mer frequency, TF over GST control)	1.26 fold enrichment (6-mer frequency, TF over GST control)	1.17 fold enrichment (6-mer frequency, TF over GST control)
TGCGCG	1.02 fold enrichment (6-mer frequency, TF over GST control)	1.05 fold enrichment (6-mer frequency, TF over GST control)	1.02 fold enrichment (6-mer frequency, TF over GST control)	1.02 fold enrichment (6-mer frequency, TF over GST control)	1.07 fold enrichment (6-mer frequency, TF over GST control)	1.15 fold enrichment (6-mer frequency, TF over GST control)	1.05 fold enrichment (6-mer frequency, TF over GST control)	1.05 fold enrichment (6-mer frequency, TF over GST control)	1.16 fold enrichment (6-mer frequency, TF over GST control)	1.13 fold enrichment (6-mer frequency, TF over GST control)	1.19 fold enrichment (6-mer frequency, TF over GST control)	1.04 fold enrichment (6-mer frequency, TF over GST control)	1.16 fold enrichment (6-mer frequency, TF over GST control)	1.16 fold enrichment (6-mer frequency, TF over GST control)	1.06 fold enrichment (6-mer frequency, TF over GST control)	1.11 fold enrichment (6-mer frequency, TF over GST control)	1.07 fold enrichment (6-mer frequency, TF over GST control)

Source: PMC7862700, “An all-to-all approach to the identification of sequence-specific readers for epigenetic DNA modifications on cytosine”
